# Source: PubChem BioAssay (NCATS)
# “And” between values parts separate entries of the source, which are not always exact repeats. Identical values can stand only once. A number with no mark means an inactive call. Records with an inconclusive call do not appear. Some compounds were tested as several samples or in several runs, with calls that do not always agree. The source made the active and inactive calls. Unless noted, calls come from the whole dose curve; as a rule, active = well fitted inhibition curve with a large enough effect; inconclusive = small, poorly fitted or top-dose-only effect; inactive = flat fitted curve, though single readings scatter.
# Legend:
# [1] = Drug repurposing screens with cells derived from glioblastoma tumor samples (AID 1345199); conditions: GBM patient neurospheres viability, ATP luminescence, 48 h; note: nearly all actives have a fitted effect of over 40% in size; note: potency is the fitted concentration of half-maximal effect; for activity, negative = cell killing: % is set by controls: 0 for no effect and ±100 for the full control effect
# In short: (§1)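 Four patient lines of CD133+ GBM neurospheres were screened at several concentrations; hits were retested in those lines plus three slower-growing GBM lines, using 48-hour treatment and ATP-based viability.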
# astro = control astrocytes; assay: as above; conditions: viability, ATP luminescence, 48 h; series mostly up to 45.9 µM
# In short: as §1
# [2] = biological target: Nuclear receptor subfamily 1 group I member 2 (Rattus norvegicus) (UniProt Q9R1A7); assay: qHTS assay for small molecule activators of the rat pregnane X receptor (rPXR) signaling pathway (AID 651751; call rule not given here; note: 0% is about no effect); conditions: rPXR reporter cells, luciferase (One-Glo), 24 h
# Sequence of Nuclear receptor subfamily 1 group I member 2 (Rattus norvegicus) (Q9R1A7 whole entry, looked up): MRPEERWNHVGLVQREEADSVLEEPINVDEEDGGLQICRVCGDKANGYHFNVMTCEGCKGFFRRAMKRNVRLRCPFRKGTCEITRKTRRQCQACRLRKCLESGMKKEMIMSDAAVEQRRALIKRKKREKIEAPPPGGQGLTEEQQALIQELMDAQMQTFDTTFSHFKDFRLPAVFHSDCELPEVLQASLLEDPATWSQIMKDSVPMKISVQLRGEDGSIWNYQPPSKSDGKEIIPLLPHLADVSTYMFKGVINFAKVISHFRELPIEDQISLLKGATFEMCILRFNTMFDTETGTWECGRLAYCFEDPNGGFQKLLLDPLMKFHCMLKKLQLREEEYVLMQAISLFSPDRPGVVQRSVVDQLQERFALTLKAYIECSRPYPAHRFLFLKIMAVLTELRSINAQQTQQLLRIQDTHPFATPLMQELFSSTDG
# [3] = at 45.9 µM (top of the series), tumour line B
# [4] = at 45.9 µM (top of the series), tumour line D
# [5] = at 46.1 µM (top of the series), tumour line C
# [6] = at 21.2 µM (top of the series), tumour line B
# [7] = at 21.2 µM (top of the series), tumour line D
compound,measurement,setting,value
CC(=O)N[C@@H](C=O)[C@@H](O)[C@H](O)[C@H](O)CO,"activity, negative = cell killing",[1]; [3],-6.52%
same,"activity, negative = cell killing",[1]; [4],-3.57%
same,"activity, negative = cell killing",[1]; [5],-2.77%
same,Potency,astro,inactive
NCCO/C=C/[C@H](N)C(=O)O,"activity, negative = cell killing",[1]; [3],-6.64%
same,"activity, negative = cell killing",[1]; [4],5.28%
same,"activity, negative = cell killing",[1]; [5],26.3%
same,Potency,astro,inactive
same,max response,[2],-1.31%
CCCCCCCCCCCCCCCCCCOCC(COP(=O)([O-])OCC[N+](C)(C)C)OC (stereo not drawn),"activity, negative = cell killing",[1]; [4],-24.7%
same,"activity, negative = cell killing",[1]; [5],-1.43%
same,Potency,[1]; tumour line A,35.5 µM (active)
same,Potency,astro,inactive
[O-][N+](=Nc1ccccc1)c1ccccc1,"activity, negative = cell killing",[1]; [3],-12.7%
same,"activity, negative = cell killing",[1]; [4],-9.27%
same,"activity, negative = cell killing",[1]; [5],-6.88%
same,Potency,astro,inactive
C=CC(C)(O)CC/C=C(\C)CCC=C(C)C (stereo not drawn),"activity, negative = cell killing",[1]; [3],-7.36%
same,"activity, negative = cell killing",[1]; [4],-9.56%
same,"activity, negative = cell killing","[1]; at 46 µM (top of the series), tumour line A",-15.8%
same,Potency,astro,inactive
same,max response,[2],14.8%
CCCCCCCCCC(=O)NO,"activity, negative = cell killing",[1]; [3],-14.3%
same,"activity, negative = cell killing",[1]; [5],-21.2% and 7.01%
same,Potency,astro,inactive
CCCCCCCCCCCCCCCCCC(=O)OC[C@@H](O)[C@H]1OC[C@H](O)[C@H]1O,"activity, negative = cell killing",[1]; [3],3.83%
same,"activity, negative = cell killing",[1]; [4],2.86%
same,"activity, negative = cell killing",[1]; [5],-1.68%
same,Potency,astro,inactive
same,max response,[2],2.96%
C=CC1=C(C(=O)O)N2C(=O)[C@@H](NC(=O)/C(=N/OCC(=O)O)c3csc(N)n3)[C@H]2SC1 (stereo in doubt),"activity, negative = cell killing","[1]; at 20 µM (top of the series), tumour line C",2.81%
same,"activity, negative = cell killing",[1]; [6],-6.13%
same,"activity, negative = cell killing",[1]; [7],-19.8%
same,Potency,astro,inactive
C=C[C@]1(C)C[C@@H](OC(=O)CSCCN(CC)CC)[C@]2(C)[C@H](C)CC[C@]3(CCC(=O)[C@H]32)[C@@H](C)[C@@H]1O,"activity, negative = cell killing",[1]; [3],-23.5%
same,Potency,[1]; tumour line A,7.94 µM (active)
same,Potency,astro,inactive
OC[C@H]1O[C@@](CO)(O[C@H]2O[C@H](CO)[C@@H](O)[C@H](O)[C@H]2O)[C@@H](O)[C@@H]1O,"activity, negative = cell killing",[1]; [3],-5.09%
same,"activity, negative = cell killing",[1]; [4],-14.4%
same,"activity, negative = cell killing",[1]; [5],-22.3%
same,Potency,astro,inactive
same,max response,[2],1.07%
Cc1cccc(C)c1NC(=O)NC1=CCCN1C,"activity, negative = cell killing",[1]; [3],-5.38%
same,"activity, negative = cell killing",[1]; [4],-0.755%
same,"activity, negative = cell killing",[1]; [5],0.0506%
same,Potency,astro,inactive
COc1c(O[C@@H]2O[C@H](CO)[C@@H](O)[C@H](O)[C@H]2O)cc2c(c1OC)-c1ccc(SC)c(=O)cc1[C@@H](NC(C)=O)CC2,"activity, negative = cell killing",[1]; [6],-28.7%
same,"activity, negative = cell killing",[1]; [7],-5.86%
same,"activity, negative = cell killing","[1]; at 21.3 µM (top of the series), tumour line A",-6.81%
same,Potency,astro,inactive
C=C1[C@@H]2CC[C@@H](C2)C1(C)C,"activity, negative = cell killing",[1]; [3],-1.58%
same,"activity, negative = cell killing",[1]; [4],-22%
same,Potency,astro,inactive
CO/N=C(/C(=O)N[C@@H]1C(=O)N2C(C(=O)O)=C(COC(N)=O)CS[C@H]12)c1ccco1,"activity, negative = cell killing",[1]; [3],3.13% and -9.26%
same,"activity, negative = cell killing",[1]; [4],-9.35% and -16.7%
same,"activity, negative = cell killing",[1]; [5],6.13% and -0.48%
same,Potency,astro,inactive
same,max response,[2],-2.68%
COc1ccc(C(=O)c2ccc(C)cc2)c(O)c1,"activity, negative = cell killing",[1]; [3],-19.8%
same,"activity, negative = cell killing",[1]; [4],-4.36%
same,"activity, negative = cell killing",[1]; [5],-21.4%
same,Potency,astro,inactive
Oc1cccc(O)c1O,"activity, negative = cell killing",[1]; [3],-15.1%
same,"activity, negative = cell killing",[1]; [4],2.75%
same,"activity, negative = cell killing",[1]; [5],15.2%
same,Potency,astro,inactive
same,max response,[2],-3.92%
CC(CCc1ccc(O)cc1)NCC(O)c1ccc(O)cc1 (stereo not drawn),"activity, negative = cell killing",[1]; [3],1.78%
same,"activity, negative = cell killing",[1]; [4],4.34%
same,"activity, negative = cell killing",[1]; [5],2.7%
same,Potency,astro,inactive
CCOC(=O)Cc1ccc(-c2ccccc2)cc1,"activity, negative = cell killing",[1]; [3],-6.74%
same,"activity, negative = cell killing",[1]; [4],-7.57%
same,"activity, negative = cell killing",[1]; [5],36.2%
same,Potency,astro,inactive
OC[C@H]1O[C@@H]2O[C@H]3[C@H](O)[C@@H](O)[C@@H](O[C@H]4[C@H](O)[C@@H](O)[C@@H](O[C@H]5[C@H](O)[C@@H](O)[C@@H](O[C@H]6[C@H](O)[C@@H](O)[C@@H](O[C@H]7[C@H](O)[C@@H](O)[C@@H](O[C@H]1[C@H](O)[C@H]2O)O[C@@H]7CO)O[C@@H]6CO)O[C@@H]5CO)O[C@@H]4CO)O[C@@H]3CO,"activity, negative = cell killing",[1]; [3],-13.8%
same,"activity, negative = cell killing",[1]; [4],-5.74%
same,"activity, negative = cell killing",[1]; [5],-2.87%
same,Potency,astro,inactive
same,max response,[2],1.3% and 2.85%
O=C[C@H](O)[C@@H](O)[C@@H](O)[C@H](O)CO,"activity, negative = cell killing",[1]; [3],-11.6%
same,"activity, negative = cell killing",[1]; [4],0.16%
same,"activity, negative = cell killing",[1]; [5],10.2%
same,Potency,astro,inactive
CC(=O)N[C@@H]([C@@H](O)[C@H](O)[C@H](O)CO)[C@@H](O)CC(=O)C(=O)O,"activity, negative = cell killing",[1]; [3],-12%
same,"activity, negative = cell killing",[1]; [4],-21.2%
same,"activity, negative = cell killing",[1]; [5],-14.1%
same,Potency,astro,inactive
